Reference: PubChem BioAssay (NCATS)
Activity calls are given as the source filed them. Calls follow the shape of the full dose curve.

assay: qHTS drug screen for cell cycle checkpoint inhibitors in PARPi-resistant BRCA-mutant ovarian cancer cell lines. (AID 1963452); conditions: PEO1/OlaR viability, CellTiter-Glo luminescence, 96 h; stronger effect = lower value
In short: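 PEO1, PEO4 and PEO1/OlaR ovarian cancer cells, 600 per well, exposed 96 h at 37C to a dilution series. Viability read by CellTiter-Glo luminescence, normalized to DMSO and empty wells; activity summarized as Z-AUC.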

Compound | Z-AUC
Cc1ccc(S(=O)(=O)NC(=O)NN2CC3CCCC3C2)cc1 (centres undefined) | 1.31 (inactive)
O=C1NC(=O)C(c2ccccc2[N+](=O)[O-])=C1Nc1ccc(O)c(Cl)c1 | 0.891 (inactive)
CCN(CC)C(=S)SSC(=S)N(CC)CC | 0.318 (inactive)
O=C(c1ccccc1)c1ccc2n1CCC2C(=O)O (centres undefined) | 1.02 (inactive)
Oc1ccc2ccccc2c1SSc1c(O)ccc2ccccc12 | -0.118 (inactive)
Cc1cc(Cl)ccc1OCCCC(=O)NO | 0.502 (inactive)
Cc1cc(O)c2c(c1)C(=O)c1cc(O)cc(O)c1C2=O | 0.333 (inactive)
Cc1cccc(-c2[nH]ncc2-c2ccc3ncccc3n2)n1 | -0.435 (inactive)
C[C@@H](c1ncncc1F)[C@](O)(Cn1cncn1)c1ccc(F)cc1F | -0.415 (inactive)
O=c1cc(N2CCOCC2)oc2c(-c3ccccc3)cccc12 | 0.98 (inactive)
Cc1ccc(Nc2nccc(N(C)c3ccc4c(C)n(C)nc4c3)n2)cc1S(N)(=O)=O | 1.07 (inactive)
O=C1c2c(O)cc(O)cc2OC(c2ccc(O)c(O)c2)C1O (centres undefined) | -0.835 (inactive)
S=c1nc[nH]c2nc[nH]c12 | -0.8 (inactive)
O=C(NOCC1CC1)c1ccc(F)c(F)c1Nc1ccc(I)cc1Cl | 0.682 (inactive)
COc1cc(Nc2c(C#N)cnc3cc(OCCCN4CCN(C)CC4)c(OC)cc23)c(Cl)cc1Cl | 0.106 (inactive)
COc1ccccc1N1CCN(CCN(C(=O)C2CCCCC2)c2ccccn2)CC1 | 0.61 (inactive)
CCCS(=O)c1ccc2nc(NC(=O)OC)[nH]c2c1 (centres undefined) | -0.279 (inactive)
C[C@@H](N)C1CCC(C(=O)Nc2ccncc2)CC1 (some centres undefined) | 0.275 (inactive)
CN(C)C(=O)[C@H](O)[C@H](Cc1ccccc1)NC(=O)c1cc2cc(Cl)ccc2[nH]1 | -0.181 (inactive)

same assay, conditions: PEO1/OlaR viability, CellTiter-Glo luminescence, 96 h; measured here: PEO1 parental Z-AUC; stronger effect = lower value

Compound | Z-AUC
O=C(NCC1CCCCN1)c1cc(OCC(F)(F)F)ccc1OCC(F)(F)F (centres undefined) | -0.839
CN(C)c1ccc(O)c2c1C[C@H]1C[C@H]3[C@H](N(C)C)C(=O)C(C(N)=O)=C(O)[C@@]3(O)C(=O)C1=C2O | 0.206
O=C(CCc1ccc(O)cc1)c1c(O)cc(O)cc1O | -0.361
Cc1cccc(CN2CCN(C(c3ccccc3)c3ccc(Cl)cc3)CC2)c1 (centres undefined) | -0.604
C[C@H](Cc1ccc(O)c(O)c1)[C@@H](C)Cc1ccc(O)c(O)c1 | 0.707
NCCCCNCCCN | 1.13
Nc1nc(OCc2ccccc2)c2[nH]cnc2n1 | 0.393
CC(C)Oc1ccc2c(=O)c(-c3ccccc3)coc2c1 | -0.757
CC(C)c1ccc2c(c1)c(SC(C)(C)C)c(CC(C)(C)C(=O)O)n2Cc1ccc(Cl)cc1 | 0.791
Oc1ccc(-c2nc(-c3ccc(F)cc3)c(-c3ccncc3)[nH]2)cc1 | -0.0618
CC(=O)N1CCN(c2ccc(OC[C@H]3CO[C@](Cn4ccnc4)(c4ccc(Cl)cc4Cl)O3)cc2)CC1 | 0.452
Nc1nc(N)c(N=O)c(OCC2CCCCC2)n1 | 0.757
Clc1ccc(C(Cn2ccnc2)OCc2c(Cl)cccc2Cl)c(Cl)c1 (centres undefined) | 0.252
O=Nc1c(-c2c(O)[nH]c3cc(Br)ccc23)[nH]c2ccccc12 | -0.18
NC(=NCc1ccccc1)NC(=O)c1nc(Cl)c(N)nc1N | -0.393
Clc1ccc2c(N3CCN(CCCN4CCN(c5ccnc6cc(Cl)ccc56)CC4)CC3)ccnc2c1 | 0.492
Cc1ccc(S(=O)(=O)NC(=O)NN2CC3CCCC3C2)cc1 (centres undefined) | 0.956
O=C1NC(=O)C(c2ccccc2[N+](=O)[O-])=C1Nc1ccc(O)c(Cl)c1 | 0.49

Compound | Z-AUC
CCN(CC)C(=S)SSC(=S)N(CC)CC | 0.214
O=C(c1ccccc1)c1ccc2n1CCC2C(=O)O (centres undefined) | 0.719
Oc1ccc2ccccc2c1SSc1c(O)ccc2ccccc12 | 0.665
Cc1cc(Cl)ccc1OCCCC(=O)NO | 0.403
Cc1cc(O)c2c(c1)C(=O)c1cc(O)cc(O)c1C2=O | 0.799
Cc1cccc(-c2[nH]ncc2-c2ccc3ncccc3n2)n1 | 0.556
C[C@@H](c1ncncc1F)[C@](O)(Cn1cncn1)c1ccc(F)cc1F | 1.15
O=c1cc(N2CCOCC2)oc2c(-c3ccccc3)cccc12 | 0.743
Cc1ccc(Nc2nccc(N(C)c3ccc4c(C)n(C)nc4c3)n2)cc1S(N)(=O)=O | 0.627
O=C1c2c(O)cc(O)cc2OC(c2ccc(O)c(O)c2)C1O (centres undefined) | -0.249
S=c1nc[nH]c2nc[nH]c12 | -0.506
O=C(NOCC1CC1)c1ccc(F)c(F)c1Nc1ccc(I)cc1Cl | -0.295
COc1cc(Nc2c(C#N)cnc3cc(OCCCN4CCN(C)CC4)c(OC)cc23)c(Cl)cc1Cl | 0.26
COc1ccccc1N1CCN(CCN(C(=O)C2CCCCC2)c2ccccn2)CC1 | 0.37
CCCS(=O)c1ccc2nc(NC(=O)OC)[nH]c2c1 (centres undefined) | -0.314
C[C@@H](N)C1CCC(C(=O)Nc2ccncc2)CC1 (some centres undefined) | 0.543
CN(C)C(=O)[C@H](O)[C@H](Cc1ccccc1)NC(=O)c1cc2cc(Cl)ccc2[nH]1 | 0.139
